Screening results (PubChem)
DT40 TDP1 no CPT: qHTS for Inhibitors of human tyrosyl-DNA phosphodiesterase 1 (TDP1): qHTS in cells in absence of CPT. Potency, µM (series often up to 46.2 µM), usual class: inhibitors. DT40 Tdp1-/- hTDP1 cells, no CPT, ATP luminescence, 48 h. 15% of 420,000 active. AID 686978, 2013; also: nearly all actives have a fitted effect of over 55% in size
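Camptothecin absent (DMSO only). Human TDP1-complemented DT40 knockout cells, 400 cells/well, 37 °C for minimum 48 hr; ATP measured via CellTiter-Glo, 30 min dark incubation, luminescence.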
TDP1 block: TDP1 (human) enzyme inhibition | Q9NUW8 | recombinant TDP1, AlphaScreen DNA substrate cleavage | Potency, µM (titrated, usually from 130 µM), usual class: inhibitors | 0.28% of 350,000 active | AID 485290; also: nearly all actives have a fitted effect of over 40% in size
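Tdp1 1 nM final; 15 min RT w/ cpd; substrate 15 nM, 5 min; beads 10 ug/ml, 10 min; AlphaScreen read. Neg ctrl: no enzyme.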
TDP1 cell CPT: DT40-hTDP1 cell growth loss with CPT; 12% of 420,000 active; Potency, µM (top dose mostly 46.2 µM), most hits filed as inhibitors; chicken DT40 Tdp1-/-;hTDP1 cells + 20 nM CPT, ATP luminescence, 48 h; also: nearly all actives have a fitted effect of over 55% in size
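Cell growth measured by CellTiter-Glo luminescence after a minimum 48 h, 37 C compound exposure with 20 nM CPT in Tdp1-knockout DT40 cells stably expressing hTDP1, seeded 400/well; qHTS titration format.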
ClpP mod: qHTS Assay for Activators of ClpP; Potency, µM (doses to about 57.5 µM); AID 651965, 2013; 1.9% of 340,000 active; ATP-dependent Clp protease proteolytic subunit (Bacillus subtilis (strain 168)), P80244; purified B. subtilis ClpP, FRET peptide cleavage, 20 min; active = well fitted falling curve with a large enough effect; inconclusive = small, poorly fitted or top-dose-only effect; inactive = no such curve, though single readings can be large or run the other way; also: the source files actives as falling curves though it sought activators and does not explain the sign; nearly all actives have a fitted effect of over 65% in size
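Purified B. subtilis ClpP, 10 microg/mL final in Tris/HCl pH8 with KCl, BSA, glycerol and Tween-20, cleaved an Abz/nitrotyrosine-quenched decapeptide. Fluorescence (ex 320, em 430) was read at 0 and 20 min at room temperature. Delta was normalized to 5.8 microM ADEP and DMSO/no-enzyme controls.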
Large screens that a line does not name were inactive. Only some compounds are listed: those with a hit (about 17% of all), similar ones and a draw of the others. Unless noted, calls follow the shape of the dose curve; as a rule, active = well fitted curve in the direction sought with a large enough effect; inconclusive = small, poorly fitted or top-dose-only effect, or another doubt; inactive = no such curve, though single readings can be large; an effect the other way counts as inactive or inconclusive.

CCC(C)(C)n1nnnc1C(c1ccc2ncccc2c1)N1CCCCCC1 (stereo unspecified)	DT40 TDP1 no CPT inconclusive, TDP1 cell CPT 11µM
CC1(C)CC(=O)C(/C=N/n2cnc3ccccc3c2=O)=C(O)C1	none
O=C(CSc1ncccn1)N/N=C/c1ccc2c(c1)OCO2	none
COc1cccc(NC(=O)CN2C=NS(=O)(=O)c3ccccc32)c1	none
CN(C)c1ccc(CNc2nc(-c3ccco3)nn2S(C)(=O)=O)cc1	DT40 TDP1 no CPT inconclusive
Cn1c(SCc2ccccc2)nnc1C1CCCN(Cc2cccc3ncccc23)C1 (stereo unspecified)	TDP1 cell CPT inconclusive (no result: TDP1 block, ClpP mod)
COc1ccc(NC(=O)Nc2nnc(N3CCCCCC3)s2)c(OC)c1	DT40 TDP1 no CPT 18µM, TDP1 cell CPT inconclusive
[2H]C([2H])(CCOS(N)(=O)=O)c1ccccc1	none (no result: TDP1 block)
CCCCCCSc1ccc([C@H]2N[C@@](CC(C)C)(C(=O)OC)[C@H]3C(=O)N(C)C(=O)[C@@H]23)cc1	DT40 TDP1 no CPT inconclusive, TDP1 cell CPT inconclusive
CC(=O)Nc1cccc(NC(=O)C(=O)c2cn(CC(=O)N3CCCC3)c3ccccc23)c1	DT40 TDP1 no CPT inconclusive, TDP1 cell CPT inconclusive (no result: TDP1 block)
COc1cccc(CN(CCC(C)C)S(=O)(=O)c2cc(Br)ccc2Br)c1	DT40 TDP1 no CPT 16.4µM, TDP1 cell CPT 18.4µM (no result: TDP1 block)
CCCCCC(=O)/C=C/C=C\CCCCCCCC(=O)O	none (no result: ClpP mod)
Cc1cc(C(=O)COC(=O)c2cccc(S(=O)(=O)N(C)C)c2)c(C)n1CC1CCCO1 (stereo unspecified)	DT40 TDP1 no CPT inconclusive, TDP1 cell CPT 16µM
COc1cccc(Cl)c1NC(=O)N1CCN(c2ccnc3cc(Cl)ccc23)CC1	DT40 TDP1 no CPT 23.1µM, TDP1 cell CPT inconclusive, ClpP mod inconclusive
COC(=O)C1=C(C(=O)OC)[C@@H]2N(Cc3ccccc3)c3ccccc3[C@@]23C[C@@H](C(=O)OC)N(S(=O)(=O)c2ccc(OC)cc2)C3=N1	none (no result: DT40 TDP1 no CPT, TDP1 cell CPT, ClpP mod)
COc1cc(Cl)ccc1OCc1cc(C(=O)N2CCCC(OC)C2)no1 (stereo unspecified)	DT40 TDP1 no CPT inconclusive
Cc1ccc(Cl)cc1-n1ncc2c(Nc3ccc4c(c3)OCCO4)ncnc21	DT40 TDP1 no CPT inconclusive, TDP1 cell CPT 26µM
O=C(Nc1cccc(Cl)c1)Nc1ccon1	TDP1 cell CPT inconclusive
CCOC(=O)c1c(NC(=O)CSc2cn(CCNC(=O)c3c(F)cccc3F)c3ccccc23)sc2c1CCC2	DT40 TDP1 no CPT inconclusive, TDP1 cell CPT inconclusive
CN(Cc1cn[nH]c1-c1cc2ccccc2o1)CC1CCOCC1	none (no result: TDP1 block)
CCOc1nc(Nc2cc(Cl)ccc2OC)nc(OCC)n1	DT40 TDP1 no CPT inconclusive, TDP1 cell CPT 20.6µM
Cc1ccc(-c2cn3cccc(C)c3n2)cc1NS(=O)(=O)c1ccccc1	DT40 TDP1 no CPT 16µM, TDP1 cell CPT 26µM
Clc1ccc2c(c1)-c1ccccc1C1=NCCN12	DT40 TDP1 no CPT 1.6µM (no result: TDP1 block)
Cc1cccc(N2CCN(C(=O)c3[nH]c(C(F)(F)F)nc3-c3ccccc3)CC2)c1C	DT40 TDP1 no CPT 1.3µM, TDP1 cell CPT 1.3µM (no result: TDP1 block)
COC(=O)[C@H](CC(C)C)NC(=O)NCCC1=CCCCC1	none (no result: ClpP mod)
CCOC(=O)c1cccc(NC(=O)Cn2nc(C)n3cccc3c2=O)c1	none
Cc1ccc(-c2nnc(Nc3ccc(O)cc3)c3ccccc23)cc1S(=O)(=O)N1CCCCC1	DT40 TDP1 no CPT 18.4µM, TDP1 cell CPT 7.31µM
Cc1ccc(C2CC(=O)c3cnc(N4CC(C)CC(C)C4)nc3C2)cc1 (stereo unspecified)	none (no result: DT40 TDP1 no CPT, TDP1 cell CPT, ClpP mod)
COc1ccc(-c2noc(CC(=O)Nc3ccc(F)cc3F)n2)cc1	none
CCOC(=O)c1c(NC(C)=O)c2c3c(sc2n1Cc1nc(-c2cccc(C)c2)oc1C)CCCC3	DT40 TDP1 no CPT inconclusive, TDP1 cell CPT 3.7µM
CCOC(=O)N1CCc2c(sc3c2c(=O)n(-c2ccc(CC)cc2)c(=O)n3CC(=O)Nc2ccc(C)cc2)C1	DT40 TDP1 no CPT inconclusive, TDP1 cell CPT inconclusive
CC(=O)Nc1ccc(NC(=O)Nc2ccccc2)cc1	none (no result: TDP1 block)
COc1ccc(NC(=O)N2CCCc3ccccc32)c(OC)c1	none
O=C(CCN1C(=O)/C(=C\c2ccc(F)cc2)SC1=S)Nc1ccc(O)cc1	DT40 TDP1 no CPT 23.1µM
COc1cccc2[nH]c3ccccc3c(=O)c12	DT40 TDP1 no CPT inconclusive (no result: TDP1 block)
CC(C)c1ccc(/C=C/C2=NNC(=O)CC2)cc1	DT40 TDP1 no CPT 12µM, TDP1 cell CPT 18µM (no result: ClpP mod)
CSc1nc(COC(=O)NC(C)C)c(COC(=O)NC(C)C)n1Cc1ccccc1	DT40 TDP1 no CPT 13µM, TDP1 cell CPT 9.2µM (no result: TDP1 block)
CC(C)(C)S(=O)N1Cc2cc(C(=O)N[C@@H]3CCN(Cc4ccccc4)C3)nc(-c3cccc(-c4cc5ccccc5o4)c3)c2[C@@H]1CCO (stereo partly specified)	DT40 TDP1 no CPT 23µM, TDP1 cell CPT inconclusive (no result: TDP1 block)
c1ccc(-c2ccccc2OCCCCN2CCCCCC2)cc1	DT40 TDP1 no CPT inconclusive, TDP1 cell CPT 18µM
CCc1cccc(NC(=O)COC(=O)c2cn(CC)c3nc(C)ccc3c2=O)c1	DT40 TDP1 no CPT inconclusive
O=C(O)[C@H]1CCCC[C@H]1C(=O)Nc1ccc(S(=O)(=O)N2CCOCC2)cc1	none (no result: TDP1 block, ClpP mod)
O=C(Nc1ccc(F)c(F)c1)C1CCCN1S(=O)(=O)c1ccc(F)cc1 (stereo unspecified)	DT40 TDP1 no CPT inconclusive, TDP1 cell CPT inconclusive
CC(C)OC(=O)NCCOC(=O)Nc1ccccc1Cl	none (no result: ClpP mod)
c1ccc(CN(Cc2cccs2)C(c2cccs2)c2nnnn2C2CCCC2)cc1 (stereo unspecified)	DT40 TDP1 no CPT 18µM, TDP1 cell CPT inconclusive
COc1cc(C2CC(=O)C3=C(C2)Nc2ncnn2C3c2cccs2)cc(OC)c1OC (stereo unspecified)	none (no result: ClpP mod)
c1ccc(C[n+]2csc3ccccc32)cc1	DT40 TDP1 no CPT 1µM, TDP1 cell CPT 1µM
O=C(c1ccc(F)cc1)c1c[nH]c(C(=O)NCc2ccco2)c1	DT40 TDP1 no CPT 12µM, TDP1 cell CPT inconclusive
c1ccc(COc2ccc(-c3cc4nc(NCCN5CCOCC5)ccn4n3)cc2)cc1	DT40 TDP1 no CPT 21µM, TDP1 cell CPT inconclusive (no result: TDP1 block)
Cc1ccc2c(c1)-c1c(cnc3cc(-c4ccccc4)nn13)CO2	none
CC1CCN(C(=O)CSc2nc(C(C)C)nc3c2c(=O)n(C)c(=O)n3C)CC1	DT40 TDP1 no CPT 18.4µM, TDP1 cell CPT 16.4µM
Cc1cccc(-c2nc(CSCC(=O)NCCc3ccc(Cl)cc3)c(C)o2)c1	DT40 TDP1 no CPT inconclusive, TDP1 cell CPT inconclusive
COc1cc(CN(C)C)cc(C=O)c1O	none (no result: ClpP mod)
N#Cc1ccccc1NC(=O)Nc1ccc(Cl)cc1	ClpP mod inconclusive
CCc1nc2c(OCc3cc(Cl)cc(Cl)c3)cccn2c1N(C)C(=O)CC(C)C	DT40 TDP1 no CPT inconclusive, TDP1 cell CPT 26µM (no result: TDP1 block)
